Reference: PubChem BioAssay
Measured potencies and affinities stand elsewhere. Results filed as inconclusive are left out. A number with no mark means an inactive call.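 How the source made its calls, unless noted: active means signal-lowering compounds whose fitted half-maximal concentration is at or below twice the top tested dose in every run; inconclusive means runs disagree, flat 30 to 70% inhibition, or poor curve fit; inactive means the rest.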

experiment: cytotoxicity in PAX8-dependent RMG-1 cells, dose response, cell-based, cherry-pick (AID 687029;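 active means signal drop whose fitted half-maximal concentration is at most twice the top valid dose, in every test run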;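 further: cells exposed to compound for 96 hours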); conditions: RMG-1 viability, CellTiterGlo ATP luminescence, 96 h; series mostly up to 35 µM; activity change, negative = inhibition: at the top concentration

Row | Structure (SMILES) | activity change, negative = inhibition
1 | Cc1ccc(CCc2nnc(SCC(=O)Nc3cccc(Cl)c3)n2-c2ccccc2)o1 | 40.3%
2 | CN(N=Nc1nc[nH]c1C(N)=O)C1CCCCC1 | 24.9%
3 | CCSc1nsc(NC(=O)Nc2cccc(F)c2)n1 | 23.8%
4 | CCOc1ccc(C(=O)C(CN2CCOCC2)c2ccccc2)cc1 (stereo not given) | 21.4%
5 | C[C@H](NC(=O)c1ccco1)C(=O)Nc1cccc([N+](=O)[O-])c1 | 35.2%
6 | CC(=O)c1sc(NC(=O)CCS(=O)(=O)c2ccc(Cl)cc2)nc1C | 24%
7 | COc1cccc2c1C(=O)c1c(O)c3c(c(O)c1C2=O)C[C@](O)(C(C)=O)C[C@H]3O[C@@H]1C[C@@H](N)[C@@H](O)[C@@H](C)O1 | 31.6%
8 | CC(/C=C1\SC(=O)N(CC(=O)Nc2ccc(O)cc2)C1=O)=C\c1ccccc1 | -8.58%
9 | BrC(=C\c1ccccc1)/C=N/n1cnnc1 | 20.9%
10 | COc1ccc(S(=O)(=O)N(C)C[C@H]2Oc3ccc(NC(=O)Nc4ccc(C(F)(F)F)cc4)cc3C(=O)N([C@H](C)CO)C[C@@H]2C)cc1 | 26.7%
11 | Cc1cc(C)n(-c2nc(NCCN(C)C)c3c4c(sc3n2)CCCC4)n1 | -8.52%
12 | O=c1cc(C(Cl)(Cl)Cl)oc2c1ccc1ccccc12 | 15.9%
13 | CCCCn1c(N)c(N(CCC(C)C)C(=O)COC(=O)c2ccc([N+](=O)[O-])s2)c(=O)[nH]c1=O | 39%
14 | Cn1nnnc1Sc1ncnc2scc(-c3ccc([N+](=O)[O-])cc3)c12 | 0.679%
15 | CN=c1scc(-c2cccs2)n1/N=C/c1ccccc1O | 31.8%
16 | Cc1ccc2nc(NNC(=O)c3ccc(S(=O)(=O)N4CCc5ccccc5C4)cc3)sc2c1 | 22%
17 | O=C(Nc1ccc(Cl)cc1)/C(=C/c1cccc(O)c1)c1nc2ccccc2s1 | 33.8%
18 | O=C(Nc1ccccc1)Nc1cc(OCC(F)(F)F)cc(OCC(F)(F)F)c1 | 14.7%
19 | COC(=O)[C@@]12C[C@@H](CC(=O)N3CCN(C(=O)c4ccco4)CC3)C(=O)N(Cc3ccccc3)C1=CCC(C)(C)C2 | -4.92%
20 | CC[C@]1(O)C[C@@H]2CN(CCc3c([nH]c4ccccc34)[C@@](C(=O)OC)(c3cc4c(cc3OC)N(C)[C@H]3[C@@](O)(C(=O)OC)[C@H](OC(C)=O)[C@]5(CC)C=CCN6CC[C@]43[C@@H]65)C2)C1 | 32%

Row | Structure (SMILES) | activity change, negative = inhibition
21 | CC(=O)Nc1ccc(NC(=O)c2nc(S(=O)(=O)Cc3ccccc3)ncc2Cl)cc1 | 37.7%
22 | COc1cccc2c1C(=O)c1c(O)c3c(c(O)c1C2=O)CC(O)(C(C)=NNC(=O)c1ccc(Cl)c(Cl)c1)CC3OC1CC(N)C(O)C(C)O1 (stereo not given) | 33.7%
23 | CCN(CC)c1ccc2c(cc1=O)[C@@H](NC)CCc1cc(OC)c(OC)c(OC)c1-2 | 28.5%
24 | Oc1ccc(C[C@H]2CN([C@@H](Cc3ccc(O)cc3)CN3CCC[C@@H]3CN3C(=S)NC[C@@H]3Cc3ccccc3)C(=S)N2CC2CCCCCC2)cc1 | 52%
25 | COc1ccc(OC)c2sc(N(CCCN(C)C)C(=O)CCS(=O)(=O)c3ccccc3)nc12 | 33.7% [at 16 µM]
26 | O=C(Nc1cc(S(=O)(=O)N2CCCCC2)ccc1Cl)c1ccccc1NS(=O)(=O)c1ccc(F)cc1 | 18%
27 | O=C(COC(=O)c1ccco1)Nc1cccc(S(=O)(=O)N2CCOCC2)c1 | 29.3%
28 | CN1CC(=O)N2C(c3ccc(Cl)cc3)c3[nH]c4ccccc4c3C[C@H]2C1=O (stereo not given in full) | 30.8%
29 | CCCCCc1cc(=O)oc2c(C(CCN3CCCCC3)c3ccc4c(c3)OCO4)c(OC)cc(OC)c12 (stereo not given) | 42.5%
30 | Cn1nnnc1Sc1ncnc2scc(-c3ccc[nH]3)c12 | 25.2%
31 | CCC(=O)N1CCN(c2ccc(NC(=O)c3ccc([N+](=O)[O-])o3)cc2)CC1 | 22.3%
32 | COc1cc(NC(=O)c2ccc([N+](=O)[O-])o2)ccc1NC(=O)c1ccco1 | 28.9%
33 | Cc1ccc(S(=O)(=O)NCc2ccc(C(=O)N3CCN(c4ccc([N+](=O)[O-])cc4)CC3)cc2)cc1 | 37.3%
34 | O=C(Cn1ncc(Cl)c(Cl)c1=O)Nc1ccc2c(c1)OCO2 | 23.5%
35 | C=C1C(=O)[C@]23C[C@H]1CC[C@H]2[C@]1(C)[C@@H](OC(C)=O)CC[C@@](C)(C(=O)O)[C@H]1C[C@@H]3O | 23.9%
36 | O=C(Cn1ncc(Cl)c(Cl)c1=O)NC(=O)NC1CCCCC1 | 21.3%
37 | CC(C)=CCNc1ncnc2c1c(C#N)cn2C1OC(CO)C(O)C1O (stereo not given) | 26.9%
38 | CN1C(=O)/C(=C\C(=O)c2cccs2)c2ccccc21 | 2.17%
39 | COc1cccc(-c2nc(CS(=O)(=O)CC(=O)NCCCN3CC(C)CC(C)C3)c(C)o2)c1 (stereo not given) | 35.3%
40 | C=CC[C@@H](CC(=O)N[C@H](CO)Cc1ccccc1)C(=O)N[C@H](COC(=O)[C@@H](CC=C)Cc1ccc(F)cc1)Cc1c[nH]c2ccccc12 | 28.9% [at 16 µM]

experiment: inhibitors of CMV-promoter luciferase reporter, dose response, counter-screen for Pax8 inhibitor project, cell-based, HEK293, luminescence, dry powder (AID 743020); conditions: SteadyGlo luminescence, 24 h; series mostly up to 35 µM; activity change, negative = inhibition: at the top concentration;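 further: HEK293 cells stably expressing the CMV luciferase reporter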

Row | Structure (SMILES) | activity change, negative = inhibition
41 | Cc1ccc(CCc2nnc(SCC(=O)Nc3cccc(Cl)c3)n2-c2ccccc2)o1 | 1.63%
42 | CN(N=Nc1nc[nH]c1C(N)=O)C1CCCCC1 | 6.83%
43 | CCSc1nsc(NC(=O)Nc2cccc(F)c2)n1 | 52.4%
44 | CCOc1ccc(C(=O)C(CN2CCOCC2)c2ccccc2)cc1 (stereo not given) | -7.59%
45 | C[C@H](NC(=O)c1ccco1)C(=O)Nc1cccc([N+](=O)[O-])c1 | -16.7%
46 | CC(=O)c1sc(NC(=O)CCS(=O)(=O)c2ccc(Cl)cc2)nc1C | 5.39%
47 | COc1cccc2c1C(=O)c1c(O)c3c(c(O)c1C2=O)C[C@](O)(C(C)=O)C[C@H]3O[C@@H]1C[C@@H](N)[C@@H](O)[C@@H](C)O1 | 7.02%
48 | CC(/C=C1\SC(=O)N(CC(=O)Nc2ccc(O)cc2)C1=O)=C\c1ccccc1 | 19.7%
49 | BrC(=C\c1ccccc1)/C=N/n1cnnc1 | 18.9%
50 | COc1ccc(S(=O)(=O)N(C)C[C@H]2Oc3ccc(NC(=O)Nc4ccc(C(F)(F)F)cc4)cc3C(=O)N([C@H](C)CO)C[C@@H]2C)cc1 | 190%
51 | Cc1cc(C)n(-c2nc(NCCN(C)C)c3c4c(sc3n2)CCCC4)n1 | -6.13%
52 | O=c1cc(C(Cl)(Cl)Cl)oc2c1ccc1ccccc12 | 5.92%
53 | CCCCn1c(N)c(N(CCC(C)C)C(=O)COC(=O)c2ccc([N+](=O)[O-])s2)c(=O)[nH]c1=O | -3.33%
54 | Cn1nnnc1Sc1ncnc2scc(-c3ccc([N+](=O)[O-])cc3)c12 | 2.85%
55 | CN=c1scc(-c2cccs2)n1/N=C/c1ccccc1O | 2.04%
56 | Cc1ccc2nc(NNC(=O)c3ccc(S(=O)(=O)N4CCc5ccccc5C4)cc3)sc2c1 | -8.42%
57 | O=C(Nc1ccc(Cl)cc1)/C(=C/c1cccc(O)c1)c1nc2ccccc2s1 | -16.1%
58 | O=C(Nc1ccccc1)Nc1cc(OCC(F)(F)F)cc(OCC(F)(F)F)c1 | -14.6%
59 | COC(=O)[C@@]12C[C@@H](CC(=O)N3CCN(C(=O)c4ccco4)CC3)C(=O)N(Cc3ccccc3)C1=CCC(C)(C)C2 | -1.11%
60 | CC[C@]1(O)C[C@@H]2CN(CCc3c([nH]c4ccccc34)[C@@](C(=O)OC)(c3cc4c(cc3OC)N(C)[C@H]3[C@@](O)(C(=O)OC)[C@H](OC(C)=O)[C@]5(CC)C=CCN6CC[C@]43[C@@H]65)C2)C1 | 7.44%

Row | Structure (SMILES) | activity change, negative = inhibition
61 | CC(=O)Nc1ccc(NC(=O)c2nc(S(=O)(=O)Cc3ccccc3)ncc2Cl)cc1 | 0%
62 | COc1cccc2c1C(=O)c1c(O)c3c(c(O)c1C2=O)CC(O)(C(C)=NNC(=O)c1ccc(Cl)c(Cl)c1)CC3OC1CC(N)C(O)C(C)O1 (stereo not given) | 9.16%
63 | CCN(CC)c1ccc2c(cc1=O)[C@@H](NC)CCc1cc(OC)c(OC)c(OC)c1-2 | 132%
64 | Oc1ccc(C[C@H]2CN([C@@H](Cc3ccc(O)cc3)CN3CCC[C@@H]3CN3C(=S)NC[C@@H]3Cc3ccccc3)C(=S)N2CC2CCCCCC2)cc1 | -0.169%
65 | COc1ccc(OC)c2sc(N(CCCN(C)C)C(=O)CCS(=O)(=O)c3ccccc3)nc12 | -8.31%
66 | O=C(Nc1cc(S(=O)(=O)N2CCCCC2)ccc1Cl)c1ccccc1NS(=O)(=O)c1ccc(F)cc1 | -23.8%
67 | O=C(COC(=O)c1ccco1)Nc1cccc(S(=O)(=O)N2CCOCC2)c1 | 12%
68 | CN1CC(=O)N2C(c3ccc(Cl)cc3)c3[nH]c4ccccc4c3C[C@H]2C1=O (stereo not given in full) | -14.4%
69 | CCCCCc1cc(=O)oc2c(C(CCN3CCCCC3)c3ccc4c(c3)OCO4)c(OC)cc(OC)c12 (stereo not given) | 2.02%
70 | Cn1nnnc1Sc1ncnc2scc(-c3ccc[nH]3)c12 | -8.48%
71 | CCC(=O)N1CCN(c2ccc(NC(=O)c3ccc([N+](=O)[O-])o3)cc2)CC1 | -9.46%
72 | COc1cc(NC(=O)c2ccc([N+](=O)[O-])o2)ccc1NC(=O)c1ccco1 | 19.4%
73 | Cc1ccc(S(=O)(=O)NCc2ccc(C(=O)N3CCN(c4ccc([N+](=O)[O-])cc4)CC3)cc2)cc1 | 136%
74 | O=C(Cn1ncc(Cl)c(Cl)c1=O)Nc1ccc2c(c1)OCO2 | -0.718%
75 | C=C1C(=O)[C@]23C[C@H]1CC[C@H]2[C@]1(C)[C@@H](OC(C)=O)CC[C@@](C)(C(=O)O)[C@H]1C[C@@H]3O | -25.2%
76 | O=C(Cn1ncc(Cl)c(Cl)c1=O)NC(=O)NC1CCCCC1 | 2.56%
77 | CC(C)=CCNc1ncnc2c1c(C#N)cn2C1OC(CO)C(O)C1O (stereo not given) | -17.9%
78 | CN1C(=O)/C(=C\C(=O)c2cccs2)c2ccccc21 | -3.79%
79 | COc1cccc(-c2nc(CS(=O)(=O)CC(=O)NCCCN3CC(C)CC(C)C3)c(C)o2)c1 (stereo not given) | -2.91%
80 | C=CC[C@@H](CC(=O)N[C@H](CO)Cc1ccccc1)C(=O)N[C@H](COC(=O)[C@@H](CC=C)Cc1ccc(F)cc1)Cc1c[nH]c2ccccc12 | -10%
